Experimental data taken from ChEMBL document CHEMBL3988442, “University of Dundee, Small-Polar-MMV Screening Library” (2021).
Hit rate of the full screen: of about 48,000 compounds, about 13,000 (27%) showed an effect of 50% or more. Some of the results follow.

System: Wolbachia pipientis
Assay: Anti-Wolbachia Cell-Based Screen
Type: functional
Set-up: scale not given: in the data most compounds retested in dose-response had high values
Conditions: 5 µM

Structure (SMILES) | Percent Effect [%]
O=C(C[S+]([O-])Cc1ccc(F)cc1)N1CCc2sccc2C1 (centres undefined) | 1.066
Cc1noc(C)c1CN1CCN(C(=O)CCn2cncn2)CC1 | -2.995
CN(Cc1ccc([S+](C)[O-])cc1)c1ccccn1 (centres undefined) | -21.98
COc1cccc(NC(C(N)=O)c2ccc(Br)cc2)c1 (centres undefined) | 1.947
O=C(NCCc1cccnc1)N1CCCC1c1ccsc1 (centres undefined) | 4.878
CN(Cc1cc(-c2ccccc2)no1)CC1CCCN1c1cccnn1 (centres undefined) | 1.009
Cc1nc(CN2CCN(C(=O)c3ccnc(N(C)C)c3)CC2)cs1 | 110.9
O=c1c2ccc(C(F)(F)F)cc2ncn1CCCN1CCCCC1CO (centres undefined) | 127.8
CCN(CC)S(=O)(=O)CC(=O)Nc1ccsc1 | -11.66
CC1CCCN(C(=O)CCNS(=O)(=O)c2cccnc2)C1 (centres undefined) | 5.119
Cc1ncc(CNC2CCc3nc(C(C)C)nn3C2)s1 (centres undefined) | 101
CN(C)C(=O)c1nc2c(n1C)CCN(Cc1ccccc1)C2 | 0.7909
O=C1Nc2ccccc2NC12CCN(c1cccc(C(F)(F)F)n1)CC2 | -10.36
COc1ncccc1C(=O)N1CCC(c2nc3c(C)cccc3[nH]2)CC1 | -11.64
COc1ccccc1OCc1cc(C(=O)N2CC=CC2C(C)C)n[nH]1 (centres undefined) | -7.003
O=S(=O)(C1CC1)N1CCC2(CC1)CC(Oc1ccccn1)CO2 (centres undefined) | -5.73
CC(C)CNC(=O)N1C[C@H]2CC[C@@]3(N=C(c4ccccc4)NC3=O)[C@H]2C1 | -1.799
CC(C)Nc1nc(-c2ccccc2)nc2c1CCN(C(=O)C1CC1)CC2.O=C(O)C(F)(F)F | 99.02
CC(CNC(=O)c1cnccn1)Oc1cccc(Br)c1 (centres undefined) | -3.895
O=C(NC1CC1)c1cc2c(nc1O)CC(c1cccs1)CC2=O (centres undefined) | 2.644
CCOc1ccnc(N2CCN(C(=O)c3cc(Cl)c[nH]3)CC2)n1 | -0.9133
OC(CN1CCN(Cc2nnc(C3CC3)o2)CC1)c1ccccc1 (centres undefined) | -2.421
COCCN(C)C[C@@H]1CN(c2nc(C)cc(C)n2)C[C@@H]1CO | 106.7
FC(F)(F)c1ccccc1CN1CCOC[C@H](Oc2cccnc2)C1 | -13.87
CC(C)C[C@H](Nc1nc(C2CCCC2)nc2c1cnn2C)C(N)=O | 1.529
CCCn1nc2c(cc1=O)CN(Cc1nnc(C3CC3)o1)CC2 | 20.46
CN(Cc1ccc([S+](C)[O-])cc1)c1ccc(Br)cn1 (centres undefined) | -27.32
Cc1cn2nc(N3CCCC3CC(C)(C)C)sc2n1 (centres undefined) | 1.66
CCCNC(=O)C(C)NC(=O)CCc1ccccc1Br (centres undefined) | -13.88
